Data reported in ChEMBL document CHEMBL1961873, “Compounds: GSK PKIS; Assays: Nanosyn kinase panel” (2012).

Legend:
[1] = molecular target: Tyrosine-protein kinase CSK (Homo sapiens) (UniProt P41240); details: at 1 µM;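 also: each value is an averaged inhibition reading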
[2] = molecular target: T1, Discoidin domain-containing receptor 2 (Homo sapiens) (UniProt Q16832); details: at 0.1 µM
T1 sequence (whole entry): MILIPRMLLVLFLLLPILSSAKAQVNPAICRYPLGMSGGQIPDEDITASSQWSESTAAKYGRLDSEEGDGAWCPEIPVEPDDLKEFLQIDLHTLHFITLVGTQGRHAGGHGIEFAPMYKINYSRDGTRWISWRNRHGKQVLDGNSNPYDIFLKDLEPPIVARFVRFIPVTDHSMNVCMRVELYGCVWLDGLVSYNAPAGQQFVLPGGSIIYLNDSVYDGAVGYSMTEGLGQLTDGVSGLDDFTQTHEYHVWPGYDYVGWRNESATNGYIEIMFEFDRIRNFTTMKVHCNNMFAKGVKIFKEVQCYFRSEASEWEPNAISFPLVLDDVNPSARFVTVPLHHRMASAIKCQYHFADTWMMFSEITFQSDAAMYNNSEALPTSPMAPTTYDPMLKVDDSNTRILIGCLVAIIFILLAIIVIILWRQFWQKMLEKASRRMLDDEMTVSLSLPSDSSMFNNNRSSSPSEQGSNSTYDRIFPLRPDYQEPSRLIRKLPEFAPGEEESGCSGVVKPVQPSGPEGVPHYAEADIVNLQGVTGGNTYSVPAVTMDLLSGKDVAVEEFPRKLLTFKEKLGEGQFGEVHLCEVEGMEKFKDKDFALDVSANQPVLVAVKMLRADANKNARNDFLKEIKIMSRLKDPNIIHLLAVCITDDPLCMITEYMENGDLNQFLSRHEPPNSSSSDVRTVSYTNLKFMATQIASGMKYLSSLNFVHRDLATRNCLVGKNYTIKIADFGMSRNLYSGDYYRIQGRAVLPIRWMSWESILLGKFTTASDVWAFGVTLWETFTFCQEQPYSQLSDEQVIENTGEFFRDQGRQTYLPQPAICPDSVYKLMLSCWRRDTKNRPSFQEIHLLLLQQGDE

[3] = molecular target: T1, Discoidin domain-containing receptor 2 (Homo sapiens); details: at 1 µM
[4] = molecular target: Epidermal growth factor receptor (Homo sapiens) (UniProt P00533); details: at 0.1 µM
[5] = molecular target: Epidermal growth factor receptor (Homo sapiens) (UniProt P00533); details: at 1 µM
[6] = system: Epidermal growth factor receptor (Homo sapiens), P00533 [L858R]; details: at 0.1 µM
[7] = system: Epidermal growth factor receptor (Homo sapiens), P00533 [L858R]; details: at 1 µM
[8] = system: Epidermal growth factor receptor (Homo sapiens), P00533 [L861Q]; details: at 0.1 µM
[9] = system: Epidermal growth factor receptor (Homo sapiens), P00533 [L861Q]; details: at 1 µM
[10] = system: Epidermal growth factor receptor (Homo sapiens), P00533 [T790M]; details: at 0.1 µM
Sequence of Epidermal growth factor receptor (Homo sapiens), P00533 [T790M] (P00533 whole entry T790M): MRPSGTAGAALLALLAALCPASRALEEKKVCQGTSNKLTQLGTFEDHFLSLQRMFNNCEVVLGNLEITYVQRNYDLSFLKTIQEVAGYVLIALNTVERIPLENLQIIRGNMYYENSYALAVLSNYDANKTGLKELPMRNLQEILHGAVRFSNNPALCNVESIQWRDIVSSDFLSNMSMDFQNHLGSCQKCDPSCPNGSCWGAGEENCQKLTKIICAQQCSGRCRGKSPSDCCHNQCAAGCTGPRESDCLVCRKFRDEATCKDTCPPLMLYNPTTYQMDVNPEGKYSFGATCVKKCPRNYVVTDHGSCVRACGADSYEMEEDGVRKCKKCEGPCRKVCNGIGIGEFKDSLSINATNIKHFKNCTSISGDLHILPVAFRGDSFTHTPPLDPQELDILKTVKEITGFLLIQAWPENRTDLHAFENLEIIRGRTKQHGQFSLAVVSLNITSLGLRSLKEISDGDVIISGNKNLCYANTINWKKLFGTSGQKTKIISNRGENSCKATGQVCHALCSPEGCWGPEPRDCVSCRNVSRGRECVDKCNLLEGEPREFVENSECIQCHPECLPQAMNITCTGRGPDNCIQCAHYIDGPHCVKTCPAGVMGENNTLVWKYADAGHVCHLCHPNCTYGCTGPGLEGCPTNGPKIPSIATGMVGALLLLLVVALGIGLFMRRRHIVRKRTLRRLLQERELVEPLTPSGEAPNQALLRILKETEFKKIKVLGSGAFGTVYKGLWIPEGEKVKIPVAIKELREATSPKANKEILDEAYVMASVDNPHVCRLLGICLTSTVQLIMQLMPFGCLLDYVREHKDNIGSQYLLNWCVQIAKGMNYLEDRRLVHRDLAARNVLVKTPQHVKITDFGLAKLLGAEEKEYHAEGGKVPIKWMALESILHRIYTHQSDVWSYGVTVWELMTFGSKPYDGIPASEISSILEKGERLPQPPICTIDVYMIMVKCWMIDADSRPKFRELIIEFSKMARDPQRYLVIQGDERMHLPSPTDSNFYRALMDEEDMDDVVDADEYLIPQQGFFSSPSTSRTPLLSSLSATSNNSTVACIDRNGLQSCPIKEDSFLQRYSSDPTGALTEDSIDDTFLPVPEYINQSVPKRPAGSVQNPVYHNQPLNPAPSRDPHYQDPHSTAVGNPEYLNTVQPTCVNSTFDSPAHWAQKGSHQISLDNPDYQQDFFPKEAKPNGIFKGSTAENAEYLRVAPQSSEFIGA

Sequence of Epidermal growth factor receptor (Homo sapiens), P00533 [L858R] (P00533 whole entry L858R): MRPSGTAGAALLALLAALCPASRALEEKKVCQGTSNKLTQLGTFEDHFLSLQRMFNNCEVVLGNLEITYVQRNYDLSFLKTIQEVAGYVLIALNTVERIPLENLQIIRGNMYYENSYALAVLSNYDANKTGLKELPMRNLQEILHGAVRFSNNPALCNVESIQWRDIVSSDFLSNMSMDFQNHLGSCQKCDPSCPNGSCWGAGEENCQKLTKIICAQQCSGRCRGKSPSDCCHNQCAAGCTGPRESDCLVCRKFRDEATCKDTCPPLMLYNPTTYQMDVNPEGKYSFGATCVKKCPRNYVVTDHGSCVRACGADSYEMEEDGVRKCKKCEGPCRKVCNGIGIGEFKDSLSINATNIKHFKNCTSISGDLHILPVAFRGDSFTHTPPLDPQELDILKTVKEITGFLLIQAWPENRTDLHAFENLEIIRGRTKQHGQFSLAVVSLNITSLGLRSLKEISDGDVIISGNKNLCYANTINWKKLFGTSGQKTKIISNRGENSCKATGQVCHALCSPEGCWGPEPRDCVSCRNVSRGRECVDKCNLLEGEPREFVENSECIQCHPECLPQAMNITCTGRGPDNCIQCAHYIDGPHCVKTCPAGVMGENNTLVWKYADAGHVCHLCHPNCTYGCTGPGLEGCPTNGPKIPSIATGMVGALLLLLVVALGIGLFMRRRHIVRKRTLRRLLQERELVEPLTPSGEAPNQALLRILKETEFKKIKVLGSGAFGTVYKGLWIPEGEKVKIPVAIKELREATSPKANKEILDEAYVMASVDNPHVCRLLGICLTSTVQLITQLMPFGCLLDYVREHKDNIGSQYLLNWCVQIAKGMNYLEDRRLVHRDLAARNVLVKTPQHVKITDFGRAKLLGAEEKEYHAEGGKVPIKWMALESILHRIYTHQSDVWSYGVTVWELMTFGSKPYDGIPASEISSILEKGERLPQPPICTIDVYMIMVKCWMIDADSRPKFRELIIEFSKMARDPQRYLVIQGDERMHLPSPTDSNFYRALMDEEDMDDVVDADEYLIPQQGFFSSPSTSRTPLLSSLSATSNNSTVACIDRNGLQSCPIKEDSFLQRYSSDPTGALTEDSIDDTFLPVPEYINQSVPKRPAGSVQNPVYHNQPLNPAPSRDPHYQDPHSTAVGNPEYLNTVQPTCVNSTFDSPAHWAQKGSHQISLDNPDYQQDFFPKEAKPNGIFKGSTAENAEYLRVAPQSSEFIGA
Sequence of Tyrosine-protein kinase CSK (Homo sapiens) (P41240 2-450 limits assumed): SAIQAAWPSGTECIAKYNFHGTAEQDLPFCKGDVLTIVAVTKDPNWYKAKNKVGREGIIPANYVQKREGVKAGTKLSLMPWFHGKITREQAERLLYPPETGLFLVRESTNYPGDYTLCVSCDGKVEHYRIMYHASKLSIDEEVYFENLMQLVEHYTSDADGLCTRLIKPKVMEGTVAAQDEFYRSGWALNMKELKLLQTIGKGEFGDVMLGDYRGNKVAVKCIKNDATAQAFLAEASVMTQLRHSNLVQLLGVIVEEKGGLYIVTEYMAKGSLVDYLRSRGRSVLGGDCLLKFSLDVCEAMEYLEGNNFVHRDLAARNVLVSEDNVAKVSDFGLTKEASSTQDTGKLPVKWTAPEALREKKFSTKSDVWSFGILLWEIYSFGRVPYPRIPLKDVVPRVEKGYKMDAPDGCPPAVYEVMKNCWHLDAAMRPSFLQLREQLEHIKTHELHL
Sequence of Epidermal growth factor receptor (Homo sapiens) (P00533 whole entry): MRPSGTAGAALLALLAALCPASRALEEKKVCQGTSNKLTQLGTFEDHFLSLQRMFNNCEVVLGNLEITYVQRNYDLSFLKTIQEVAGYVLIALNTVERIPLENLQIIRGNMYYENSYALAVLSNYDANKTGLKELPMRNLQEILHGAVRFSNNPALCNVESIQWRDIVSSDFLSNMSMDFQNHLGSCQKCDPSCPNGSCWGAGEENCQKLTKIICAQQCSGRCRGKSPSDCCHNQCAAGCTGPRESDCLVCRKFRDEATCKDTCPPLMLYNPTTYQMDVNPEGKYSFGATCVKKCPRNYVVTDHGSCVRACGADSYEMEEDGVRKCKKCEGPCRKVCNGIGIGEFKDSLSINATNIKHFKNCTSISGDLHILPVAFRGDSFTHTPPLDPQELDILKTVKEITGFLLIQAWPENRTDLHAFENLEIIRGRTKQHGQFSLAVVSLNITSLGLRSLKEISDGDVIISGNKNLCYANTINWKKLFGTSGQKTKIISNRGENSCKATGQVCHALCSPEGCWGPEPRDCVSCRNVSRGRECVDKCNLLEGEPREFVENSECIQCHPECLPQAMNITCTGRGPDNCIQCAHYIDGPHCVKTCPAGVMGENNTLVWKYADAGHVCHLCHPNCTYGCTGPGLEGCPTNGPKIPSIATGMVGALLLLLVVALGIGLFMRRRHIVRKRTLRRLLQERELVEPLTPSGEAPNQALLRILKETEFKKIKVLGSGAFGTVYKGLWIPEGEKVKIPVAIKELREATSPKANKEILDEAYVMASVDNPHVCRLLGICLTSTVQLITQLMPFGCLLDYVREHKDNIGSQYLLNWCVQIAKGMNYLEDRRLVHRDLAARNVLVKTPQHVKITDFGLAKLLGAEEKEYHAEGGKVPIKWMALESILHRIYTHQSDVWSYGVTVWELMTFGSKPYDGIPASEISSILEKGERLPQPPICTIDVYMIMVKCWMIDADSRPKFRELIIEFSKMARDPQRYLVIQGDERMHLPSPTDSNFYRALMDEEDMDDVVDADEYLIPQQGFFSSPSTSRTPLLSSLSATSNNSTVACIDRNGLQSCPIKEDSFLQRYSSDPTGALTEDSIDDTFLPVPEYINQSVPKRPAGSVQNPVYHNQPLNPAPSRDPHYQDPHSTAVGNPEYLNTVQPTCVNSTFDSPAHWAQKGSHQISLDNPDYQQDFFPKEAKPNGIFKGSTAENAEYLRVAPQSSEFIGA

Structure (SMILES)	inhibition [1]	inhibition [2]	inhibition [3]	inhibition [4]	inhibition [5]	inhibition [6]	inhibition [7]	inhibition [8]	inhibition [9]	inhibition [10]
COC(=O)Nc1nc2ccc(Sc3ccc(NC(=O)Nc4cc(C(F)(F)F)ccc4F)cc3)cc2[nH]1	7.52%	56.3%	83.5%	-0.94%	2.67%	-0.44%	2.71%	2.04%	0.54%	0.63%
COc1cc(C)c(N(C)C(=O)CN(C)C)cc1Nc1nc(Nc2cccc(F)c2C(N)=O)c2cc[nH]c2n1	-1.53%	0.29%	0.56%	-4.88%	-1.47%	-1.11%	1.56%	1.84%	-2.41%	0.93%
O=C1Nc2ccccc2/C1=C/Nc1ccc(-n2cncn2)cc1	7.33%	-0.37%	0.37%	4.22%	4.08%	2.81%	4.05%	3.11%	4.38%	2.21%
Cc1ccc(NC(=O)c2ccoc2)cc1-c1ccc(C(=O)NCC2CC2)cc1	0.18%	1.48%	2.43%	3.14%	6.36%	3.23%	1%	0.74%	0.37%	1.63%
CN(c1ccc(NC(=O)Nc2c(Cl)cccc2Cl)cc1)c1ccnc(Nc2cccc(CS(C)(=O)=O)c2)n1	19.5%	11.1%	26.9%	2.38%	5.8%	1.91%	8.57%	4.35%	7.45%	1.27%
CCc1cccc(CC)c1/C=C/c1cncc(C(=O)NC)c1	0.54%	1.3%	6.62%	3.24%	6.32%	4.88%	3.92%	1.32%	2.46%	2.4%
CN(C)CCOc1ccc(-c2cc(-c3ccc4c(c3)CCC4=NO)c(-c3ccncc3)o2)cc1	-1.46%	0.26%	1.8%	4.94%	7.65%	-0.5%	7.4%	-0.03%	4.41%	-1.42%
COc1cc2ncn(-c3cc(OCc4cccs4)c(C(N)=O)s3)c2cc1OC	9.5%	3.95%	4.63%	-1.17%	1.76%	4.34%	18.5%	2.87%	7.86%	1.54%
O=C(Nc1n[nH]c2cc(-c3ccccc3)ccc12)C1CC1	4.74%	1.43%	5.94%	3.06%	6.49%	2.84%	5.13%	4.05%	0.82%	2.65%
NS(=O)(=O)c1ccc(N/N=C2\C(=O)Nc3ccc(C(=O)NCCCn4ccnc4)cc32)cc1	6.51%	0.72%	1.93%	3.44%	5.59%	0.2%	6.95%	1.73%	5.08%	2.53%
c1ccc(Oc2ccc(Nc3ncc(-c4ccccc4)o3)cc2)cc1	1.07%	0.51%	0.6%	1.92%	3.79%	1.22%	0.93%	1.49%	3.06%	0.57%
Nc1nccc(-c2c(-c3ccc(F)cc3)ncn2C2CCC(O)CC2)n1 (stereo not given)	-0.86%	-0.26%	13.3%	4.04%	35.7%	18.4%	76.8%	4.44%	33.2%	-1.86%
COc1cc(N2CCN(C(C)C)CC2)ccc1Nc1nc(Nc2ccc(F)cc2C(=O)NC[C@@H](O)CO)c2cc[nH]c2n1	6.92%	0.31%	1.21%	-0.53%	0.84%	0.89%	11.2%	5.68%	8.58%	4.54%
O=C(Nc1ccc(Oc2ccc3[nH]c(NC(=O)c4ccccc4)nc3c2)cc1)Nc1cc(C(F)(F)F)ccc1F	11.7%	24.4%	78.7%	-0.35%	1.11%	7.18%	6.93%	2.47%	3.54%	2.22%
Fc1ccc(-c2ncn(C3CCNCC3)c2-c2ccnc(Oc3ccc4c(c3)OCO4)n2)cc1	6.08%	6.32%	7.88%	5.59%	13.1%	4.4%	18.7%	3.06%	10.2%	2.39%
NS(=O)(=O)c1ccc(N/N=C2\C(=O)Nc3ccc(-c4cnco4)cc32)cc1	4.17%	1.59%	2.15%	9.52%	12.9%	2.54%	6.44%	2.45%	4.95%	0.19%
C#Cc1cccc(Nc2ncnc3ccc(OCCCCNCCS(C)(=O)=O)cc23)c1	8.24%	4.72%	9.88%	75.9%	85.4%	96.8%	97.7%	91.7%	97.6%	3.8%
